Common to all, as to experiment: DAPPL (digital affinity profiling via proximity ligation, sequencing); 10 mM Tris-HCl pH 7.5, 50 mM NaCl, 1 mM DTT, 4% glycerol, room temperature, 30 min; GST-TFs on glutathione beads, 16-mer random dsDNA library, 0.1% formaldehyde crosslink after washing; high values mean tight binding
The target of one experiment is T1, ELK1 (Homo sapiens, UniProt P19419 1-428).
T1 sequence: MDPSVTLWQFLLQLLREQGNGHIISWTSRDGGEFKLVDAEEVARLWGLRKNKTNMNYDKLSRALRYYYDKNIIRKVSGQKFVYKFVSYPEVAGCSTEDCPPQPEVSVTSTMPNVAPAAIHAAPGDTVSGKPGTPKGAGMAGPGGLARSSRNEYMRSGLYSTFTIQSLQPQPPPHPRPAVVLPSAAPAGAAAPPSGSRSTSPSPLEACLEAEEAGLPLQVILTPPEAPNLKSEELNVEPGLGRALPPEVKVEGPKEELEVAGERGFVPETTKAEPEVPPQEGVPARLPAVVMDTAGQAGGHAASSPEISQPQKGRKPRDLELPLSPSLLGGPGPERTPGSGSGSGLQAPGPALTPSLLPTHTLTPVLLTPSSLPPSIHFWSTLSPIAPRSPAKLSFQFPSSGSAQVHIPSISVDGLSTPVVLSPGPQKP
To be noted: protein: recombinant; tags: N-terminal GST; dsDNA, one strand shown. The method in brief: (§1)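 A tag-only sample was pooled with DNA-barcoded human transcription factors that had been expressed in yeast as GST fusions and captured on glutathione beads. The pools were incubated for 30 min at room temperature with 200 nmole of a random double-stranded 16-mer DNA library in Tris/NaCl/DTT/glycerol buffer, then washed, crosslinked with 0.1% formaldehyde, proximity-ligated (BsaI/T4 ligase, 1 h, 37 °C), PCR-amplified and sequenced on an Illumina NextSeq500. Binding signal is each hexamer's read frequency for a factor divided by its frequency for the tag-only sample.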

Another experiment addresses ELF1 (Homo sapiens, UniProt P32519 1-619). Conditions: protein: recombinant; tags: N-terminal GST; dsDNA, one strand shown. Put shortly: as §1
The target of a further experiment is SPI1 (Homo sapiens, UniProt P17947 1-270). To be noted: protein: recombinant; tags: N-terminal GST; dsDNA, one strand shown. Put shortly: as §1
A further experiment addresses SPIB (Homo sapiens, UniProt Q01892 1-262). Conditions: protein: recombinant; tags: N-terminal GST; dsDNA, one strand shown. Put shortly: as §1
In a further experiment the target is HSF1 (Homo sapiens, UniProt Q00613 1-529). To be noted: protein: recombinant; tags: N-terminal GST; chain copies: 3; dsDNA, one strand shown. The method in brief:
as §1

Another experiment has as its target T2, SPIC (Homo sapiens, UniProt Q8N5J4 1-248).
T2 sequence: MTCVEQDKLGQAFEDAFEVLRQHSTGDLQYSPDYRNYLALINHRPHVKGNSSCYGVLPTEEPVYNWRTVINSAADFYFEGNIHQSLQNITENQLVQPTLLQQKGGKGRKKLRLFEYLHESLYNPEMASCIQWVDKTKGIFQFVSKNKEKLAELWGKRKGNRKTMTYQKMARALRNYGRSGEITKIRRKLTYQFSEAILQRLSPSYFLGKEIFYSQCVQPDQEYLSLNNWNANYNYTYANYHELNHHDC
To be noted: protein: recombinant; tags: N-terminal GST; dsDNA, one strand shown. Put shortly: as §1

In another experiment the target is T3, ELK4 (Homo sapiens, UniProt P28324-2 1-405).
T3 sequence: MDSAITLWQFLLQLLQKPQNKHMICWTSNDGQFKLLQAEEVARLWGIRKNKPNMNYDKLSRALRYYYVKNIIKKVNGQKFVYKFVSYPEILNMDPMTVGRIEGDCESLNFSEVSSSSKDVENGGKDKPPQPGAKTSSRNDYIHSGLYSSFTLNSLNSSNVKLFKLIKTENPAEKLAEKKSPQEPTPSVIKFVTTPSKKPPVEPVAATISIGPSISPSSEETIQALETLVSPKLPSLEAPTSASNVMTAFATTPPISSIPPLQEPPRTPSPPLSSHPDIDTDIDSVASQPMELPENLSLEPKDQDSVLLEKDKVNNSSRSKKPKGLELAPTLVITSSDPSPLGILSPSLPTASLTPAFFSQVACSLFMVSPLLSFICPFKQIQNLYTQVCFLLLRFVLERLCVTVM
Conditions: protein: recombinant; tags: N-terminal GST; dsDNA, one strand shown. Put shortly:
as §1

The target in another experiment is T4, ELF3 (Homo sapiens, UniProt P78545 1-371).
T4 sequence: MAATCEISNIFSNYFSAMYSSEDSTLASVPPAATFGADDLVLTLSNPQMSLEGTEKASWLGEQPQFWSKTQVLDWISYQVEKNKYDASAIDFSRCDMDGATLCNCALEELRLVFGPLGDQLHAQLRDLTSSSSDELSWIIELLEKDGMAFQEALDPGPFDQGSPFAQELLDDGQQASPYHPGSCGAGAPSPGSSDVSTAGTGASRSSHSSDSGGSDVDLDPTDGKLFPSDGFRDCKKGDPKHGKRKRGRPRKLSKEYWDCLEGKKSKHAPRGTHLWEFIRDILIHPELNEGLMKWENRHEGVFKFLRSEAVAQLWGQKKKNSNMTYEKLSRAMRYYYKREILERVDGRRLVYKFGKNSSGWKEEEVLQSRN
Conditions: protein: recombinant; tags: N-terminal GST; dsDNA, one strand shown. Put shortly:
as §1

For another experiment, the target named is ETV1 (Homo sapiens, UniProt P50549 1-477). Conditions: protein: recombinant; tags: N-terminal GST; dsDNA, one strand shown. The method in brief:
as §1

The next experiment concerns the target T5, ERF (Homo sapiens, UniProt P50548 1-548).
T5 sequence: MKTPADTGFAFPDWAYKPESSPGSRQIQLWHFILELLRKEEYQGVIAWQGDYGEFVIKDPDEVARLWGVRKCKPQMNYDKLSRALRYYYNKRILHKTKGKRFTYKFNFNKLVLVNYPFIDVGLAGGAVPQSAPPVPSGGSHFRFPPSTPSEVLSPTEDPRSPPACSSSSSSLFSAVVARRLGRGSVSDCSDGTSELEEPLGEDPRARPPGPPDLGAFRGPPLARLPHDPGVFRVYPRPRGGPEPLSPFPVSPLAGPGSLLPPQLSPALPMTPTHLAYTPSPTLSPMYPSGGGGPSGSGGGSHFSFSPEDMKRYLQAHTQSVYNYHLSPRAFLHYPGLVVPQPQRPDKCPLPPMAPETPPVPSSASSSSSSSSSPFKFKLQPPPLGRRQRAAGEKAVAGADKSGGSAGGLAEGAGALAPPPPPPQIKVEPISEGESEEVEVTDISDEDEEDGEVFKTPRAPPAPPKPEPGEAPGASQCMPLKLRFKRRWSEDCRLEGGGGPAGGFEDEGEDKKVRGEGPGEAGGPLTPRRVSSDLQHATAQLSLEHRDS
To be noted: protein: recombinant; tags: N-terminal GST; dsDNA, one strand shown. Put shortly: as §1

Another experiment deals with T6, ETS2 (Homo sapiens, UniProt P15036 1-469).
T6 sequence: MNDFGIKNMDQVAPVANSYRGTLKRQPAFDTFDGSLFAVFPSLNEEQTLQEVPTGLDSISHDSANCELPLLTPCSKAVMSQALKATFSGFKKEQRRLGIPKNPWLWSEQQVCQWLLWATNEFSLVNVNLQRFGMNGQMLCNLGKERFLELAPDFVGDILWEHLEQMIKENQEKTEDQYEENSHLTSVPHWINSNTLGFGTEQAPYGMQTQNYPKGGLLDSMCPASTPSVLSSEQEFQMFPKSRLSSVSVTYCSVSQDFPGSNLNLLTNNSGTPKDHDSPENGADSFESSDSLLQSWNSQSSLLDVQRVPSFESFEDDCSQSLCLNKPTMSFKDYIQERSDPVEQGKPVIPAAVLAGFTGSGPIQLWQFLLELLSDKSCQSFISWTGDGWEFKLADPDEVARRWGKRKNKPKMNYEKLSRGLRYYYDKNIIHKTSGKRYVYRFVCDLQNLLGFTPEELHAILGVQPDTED
To be noted: protein: recombinant; tags: N-terminal GST; dsDNA, one strand shown. The method in brief: as §1

For the next experiment, the target named is T7, ETV3 (Homo sapiens, UniProt P41162-2 1-143).
T7 sequence: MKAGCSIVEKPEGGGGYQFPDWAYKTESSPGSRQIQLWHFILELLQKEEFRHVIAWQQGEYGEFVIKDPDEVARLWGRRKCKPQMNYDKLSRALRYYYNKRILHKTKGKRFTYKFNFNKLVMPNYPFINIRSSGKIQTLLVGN
To be noted: protein: recombinant; tags: N-terminal GST; dsDNA, one strand shown. Put shortly:
as §1

Chain of ETV1 (P50549 whole entry): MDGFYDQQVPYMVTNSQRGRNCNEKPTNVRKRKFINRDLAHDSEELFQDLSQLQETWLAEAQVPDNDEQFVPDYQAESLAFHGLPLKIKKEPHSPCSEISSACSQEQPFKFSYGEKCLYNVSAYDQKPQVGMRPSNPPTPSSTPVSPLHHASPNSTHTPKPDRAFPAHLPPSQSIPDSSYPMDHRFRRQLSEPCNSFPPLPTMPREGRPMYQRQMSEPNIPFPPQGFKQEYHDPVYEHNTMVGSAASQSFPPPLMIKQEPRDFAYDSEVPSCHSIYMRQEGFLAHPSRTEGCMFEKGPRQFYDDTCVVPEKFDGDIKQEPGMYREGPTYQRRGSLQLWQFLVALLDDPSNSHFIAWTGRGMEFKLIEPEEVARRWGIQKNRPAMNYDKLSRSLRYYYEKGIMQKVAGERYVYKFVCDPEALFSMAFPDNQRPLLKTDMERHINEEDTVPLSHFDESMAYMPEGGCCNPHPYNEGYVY
Chain of HSF1 (Q00613 whole entry): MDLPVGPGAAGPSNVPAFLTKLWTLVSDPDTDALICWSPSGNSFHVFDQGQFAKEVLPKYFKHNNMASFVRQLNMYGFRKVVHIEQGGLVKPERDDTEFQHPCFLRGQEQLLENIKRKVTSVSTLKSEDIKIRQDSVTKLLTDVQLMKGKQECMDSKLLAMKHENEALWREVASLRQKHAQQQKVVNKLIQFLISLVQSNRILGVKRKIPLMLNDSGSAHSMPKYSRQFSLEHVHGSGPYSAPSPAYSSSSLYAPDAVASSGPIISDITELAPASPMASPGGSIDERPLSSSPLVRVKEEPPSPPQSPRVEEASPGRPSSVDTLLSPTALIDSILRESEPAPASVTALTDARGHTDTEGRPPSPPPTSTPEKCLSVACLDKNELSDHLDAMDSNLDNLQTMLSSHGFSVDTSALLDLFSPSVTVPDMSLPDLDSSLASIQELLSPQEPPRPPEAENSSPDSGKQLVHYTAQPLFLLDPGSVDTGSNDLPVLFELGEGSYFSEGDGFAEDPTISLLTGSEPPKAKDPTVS
Chain of SPIB (Q01892 whole entry): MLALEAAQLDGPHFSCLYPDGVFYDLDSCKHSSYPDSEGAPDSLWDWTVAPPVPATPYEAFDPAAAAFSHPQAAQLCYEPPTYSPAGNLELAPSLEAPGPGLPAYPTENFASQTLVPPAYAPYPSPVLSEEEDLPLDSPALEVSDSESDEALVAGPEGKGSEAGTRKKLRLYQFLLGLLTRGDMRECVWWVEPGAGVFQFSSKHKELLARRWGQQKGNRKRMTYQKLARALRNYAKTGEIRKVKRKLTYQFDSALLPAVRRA
Chain of ELF1 (P32519 whole entry): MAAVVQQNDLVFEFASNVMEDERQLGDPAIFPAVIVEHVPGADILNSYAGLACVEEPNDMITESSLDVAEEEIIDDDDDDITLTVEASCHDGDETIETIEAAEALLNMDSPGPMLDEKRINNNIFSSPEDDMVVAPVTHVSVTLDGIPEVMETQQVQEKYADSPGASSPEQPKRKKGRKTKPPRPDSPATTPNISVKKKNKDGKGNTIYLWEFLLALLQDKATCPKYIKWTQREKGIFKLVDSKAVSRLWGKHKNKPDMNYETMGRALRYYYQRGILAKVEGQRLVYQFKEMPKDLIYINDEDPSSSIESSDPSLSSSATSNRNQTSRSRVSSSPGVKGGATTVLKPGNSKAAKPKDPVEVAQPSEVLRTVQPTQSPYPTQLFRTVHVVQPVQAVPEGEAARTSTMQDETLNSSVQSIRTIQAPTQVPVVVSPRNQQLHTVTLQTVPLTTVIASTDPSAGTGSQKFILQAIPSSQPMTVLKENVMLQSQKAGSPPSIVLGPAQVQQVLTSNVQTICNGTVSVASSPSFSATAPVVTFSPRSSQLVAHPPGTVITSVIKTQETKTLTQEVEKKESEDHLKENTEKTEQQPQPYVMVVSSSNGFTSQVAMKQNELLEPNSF

With CCCTAG, the binding signal is 1.04 fold enrichment (6-mer frequency, TF over GST control) with ELK1; 1.06 fold enrichment (6-mer frequency, TF over GST control) in the experiment with ELF1; 1 fold enrichment (6-mer frequency, TF over GST control) with SPI1; 1.05 fold enrichment (6-mer frequency, TF over GST control) in the experiment with SPIB; 1.15 fold enrichment (6-mer frequency, TF over GST control) with HSF1; 1.18 fold enrichment (6-mer frequency, TF over GST control) in the experiment with SPIC. The binding signal was 1.01 fold enrichment (6-mer frequency, TF over GST control) in the experiment with ELK4; 1.13 fold enrichment (6-mer frequency, TF over GST control) with ELF3; 1.01 fold enrichment (6-mer frequency, TF over GST control) with ETV1; 1.04 fold enrichment (6-mer frequency, TF over GST control) with ERF; 1.03 fold enrichment (6-mer frequency, TF over GST control) with ETS2; 1.04 fold enrichment (6-mer frequency, TF over GST control) with ETV3.

For the origin of these results see PMC7862700, “An all-to-all approach to the identification of sequence-specific readers for epigenetic DNA modifications on cytosine”.
